Inconclusive results are not listed. Active and inactive are the calls of the source. The calls were made as follows, unless noted: active = hit-call score of the fitted dose curve at least 0.9, where 1 is the maximum; inactive = score below 0.9.
Columns and labels:
[1] = CCTE_Harrill_HTTr_Viability_MCF7: CCTE's 6-hour Cell Viability Assessment for the High-Throughput Transcriptomics (HTTr) Platform, in MCF-7 cells cultured in DMEM + 10% fetal bovine serum, Harrill Lab (AID 2284010)
Outline: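 Membrane integrity was scored by high-content imaging of propidium iodide dye exclusion after a 6 h exposure across an eight-point dilution series. Data were fitted bidirectionally relative to DMSO as negative control and baseline.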

[2] = CCTE_Harrill_HTTr_Apoptosis_MCF7: CCTE's 6-hour Apoptosis Assessment for the High-Throughput Transcriptomics (HTTr) Platform, in MCF-7 cells cultured in DMEM + 10% fetal bovine serum, Harrill Lab (AID 2284011)
Outline: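 Read-out: CellEvent Caspase 3/7 Green signal by high content imaging, gain-of-signal indicating apoptosis. MCF-7 cells, DMEM + 10% FBS, eight-point dilution series, 6 h exposure. Curves fitted bidirectionally relative to DMSO negative control.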

[3] = CCTE_Harrill_HTTr_CellCount_MCF7: CCTE's Cell Proliferation Assessment for the High-Throughput Transcriptomics (HTTr) Platform, Harrill Lab (AID 2284012; active = hit-call score of the fitted dose curve at least 0.9, where 1 is the maximum;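 also: cells exposed to compound for six hours; intended direction is loss of nuclei count meaning fewer cells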)
Outline: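 MCF-7 cells were exposed for 6 h to an eight-point dilution series; Hoechst-labeled nuclei were counted by high content imaging. Curves were fitted bidirectionally against DMSO as negative control and baseline, with signal loss indicating reduced cell count.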

Structure (SMILES)	outcome [1]	outcome [2]	outcome [3]	AC50 [2]
c1ccc(Cc2ccccc2)cc1	inactive	inactive	inactive	
COC(=O)C(C)Oc1ccc(Oc2ncc(C(F)(F)F)cc2Cl)cc1 (stereo not given)	inactive	inactive	inactive	
CN(C)CCC=C1c2ccccc2CCc2ccccc21	inactive	inactive		
NC(N)=NC(N)=NCCc1ccccc1	inactive	inactive	inactive	
C=CC(C)CCCC(C)(C)O (stereo not given)	inactive	inactive		
CCCCCCCCCC(=O)OCC	inactive	inactive	inactive	
O=C1OC2(c3ccc(O)cc3Oc3cc(O)ccc32)c2ccccc21	inactive		inactive	171 nM (active)
Cc1cc(O)c2c(c1)C(=O)c1cc(O)cc(O)c1C2=O	inactive	inactive	inactive	
C[C@H](CCC(=O)O)[C@H]1CC[C@H]2[C@@H]3CC[C@@H]4C[C@H](O)CC[C@]4(C)[C@H]3CC[C@]12C	inactive	inactive	inactive	
O=C1CCCCCCCCCCCC(=O)OCCO1	inactive	inactive	inactive	
CN1CCc2cccc3c2[C@H]1Cc1ccc(O)c(O)c1-3	inactive	inactive	inactive	
CCCCOC(=O)C(C)OC(=O)CCC (stereo not given)	inactive	inactive	inactive	
Cc1cccc(C)c1	inactive	inactive	inactive	
CCOc1ccc(NC(C)=O)cc1	inactive	inactive	inactive	
c1ccc2scnc2c1	inactive	inactive	inactive	
C1COCO1	inactive	inactive	inactive	
CC1=CCC(C(C)(C)O)CC1 (stereo not given)	inactive	inactive	inactive	

Structure (SMILES)	outcome [1]	outcome [2]	outcome [3]	AC50 [2]
CN(C)CCCNCCCN(C)C	inactive	inactive	inactive	
CC(C)(O)CCc1ccccc1	inactive	inactive	inactive	
O=C(O)c1cc(C(=O)O)c(C(=O)O)cc1C(=O)O	inactive	inactive	inactive	
CN(C)C(=O)Nc1ccccc1	inactive	inactive	inactive	
OC[C@H]1O[C@@H](O[C@H]2[C@H](O)[C@@H](O)[C@H](O)O[C@@H]2CO)[C@H](O)[C@@H](O)[C@H]1O	inactive	inactive	inactive	
Cc1ccc(C(C)(C)O)cc1	inactive	inactive	inactive	
[O-]/[N+](=N\O)c1ccccc1	inactive	inactive	inactive	
O=c1cc(-c2ccc(O)cc2)oc2cc(O)cc(O)c12	inactive	inactive	inactive	
Cc1cccc(O)c1	inactive	inactive	inactive	
C#C[C@]1(O)CC[C@H]2[C@@H]3CCc4cc(O)ccc4[C@H]3CC[C@@]21C	inactive	inactive	inactive	
CC(=O)OC/C=C(C)/C=C/C=C(C)/C=C/C1=C(C)CCCC1(C)C	inactive	inactive	inactive	
CC(=O)C1=C(C)[C@@H]2C[C@@]3(C1)[C@H](C)CC[C@H]3C2(C)C	inactive	inactive	inactive	
O=C(O)C1=NN(c2ccc(S(=O)(=O)O)cc2)C(=O)C1	inactive	inactive	inactive	
FC(F)(F)c1ccc(Cl)c(Cl)c1	inactive	inactive	inactive	
CC12CCC(C1)C(C)(C)C2O (stereo not given)	inactive	inactive	inactive	
CC(=O)C1C(=O)C=C(C)OC1=O (stereo not given)	inactive	inactive	inactive	
COc1ccc(C(C)=O)cc1	inactive	inactive	inactive	

From PubChem BioAssay (EPA / NIEHS)
